Experiment: growth of efflux-deficient E. coli DRC39 – strain DRC39, OD650, 24 h, E. coli filamentation inducers, primary screen (AID 1178);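 note: growth measured as culture turbidity by optical density at 650 nm; test concentration not given here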
Details: E. coli DRC39 acrAB, higher = more signal, called active from +8 up or from −8 down

z-score, inactive:
C[C@]1(C(=O)NCc2ccccc2)c2ccccc2C(=O)N(Cc2ccc(OC(F)(F)F)cc2)[C@H]1c1ccc(CO)cc1 1
O=C1O[C@@H](c2ccccc2)[C@@H](c2ccccc2)N2[C@@H](c3ccc(O)cc3)[C@]3(C(=O)Nc4ccc(C#CC5=CCCCC5)cc43)[C@@H](C(=O)O)[C@H]12 0.661
O=C(O)[C@@]1(Cc2ccccc2)N=C(c2ccc(OCCCO)cc2)O[C@H]1c1ccccc1 0.24
NC(=O)NCC#Cc1ccc2c(c1)[C@]1(C(=O)N2)[C@H](C(=O)N2CCCCCCC2)[C@H]2C(=O)O[C@H](c3ccccc3)[C@H](c3ccccc3)N2[C@@H]1c1ccc(OCCO)cc1 0.049
CC(C)C[C@@H]1NC(=O)[C@H]2C[C@@H](C(=O)NCCCCCNC(=O)CS)[C@@H](c3cccc(OCCO)c3)N2C1=O 0.346
COC(=O)[C@@]1(Cc2ccccc2)[C@H]2c3cc(C(=O)N4CCCC4)n(C)c3C[C@H]2CN1C(=O)c1ccccc1 -0.396
Cc1ccc(S[C@]2(C(=O)NCC(C)C)CC(=O)N(Cc3ccccc3)[C@@H]2c2ccc(CO)cc2I)cc1 -0.0655
COCCOC(=O)N1C(=O)[C@@]2(c3cc(C#CCCO)ccc31)[C@H](c1ccccc1OCCO)N1[C@H](c3ccccc3)[C@H](c3ccccc3)OC(=O)[C@H]1[C@@H]2C(=O)N1CCN(c2ncccn2)CC1 -0.0933
CC(c1ccccc1)C(O)C1C=CC2C(=O)NC(=O)C2N1Nc1ccccn1 (stereo not given) 0.15
[N-]=[N+]=NCc1ccccc1C[C@@]1(C(=O)N2CCOCC2)N=C(c2ccc(OCCCO)cc2)O[C@@H]1c1ccccc1CN=[N+]=[N-] 0.296
O=C(NCc1ccccc1)[C@]1(CCS(=O)(=O)c2ccccc2)N=C(c2ccc(OCCCO)cc2)O[C@@H]1c1ccccc1 0.79
O=C1c2ccccc2[C@@]2(Cc3ccccc3N(Cc3ccccc3)C2=O)[C@H](c2ccc(CO)cc2)N1C1CCCCC1 0.281
COc1ccc(C(O)C2C=CC3C(=O)N(C)C(=O)C3N2Nc2ccccc2)cc1OCc1ccccc1 (stereo not given) -1.02
CCCNC(=O)[C@@]1(c2ccc([N+](=O)[O-])cc2)CC(=O)N(CC23CC4CC(CC(C4)C2)C3)[C@@H]1c1ccc(CO)cc1 -0.421
O=C1O[C@@H](c2ccccc2)[C@@H](c2ccccc2)N2[C@@H](c3ccc(O)cc3)[C@]3(C(=O)Nc4ccc(C#CC5(O)CCCCCC5)cc43)[C@@H](C(=O)N3CCCCCCC3)[C@H]12 -0.284
CC(C)CNC(=O)[C@@H]1c2ccccc2C(=O)N(Cc2cc(C(F)(F)F)cc(C(F)(F)F)c2)[C@H]1c1ccc(CO)cc1 0.898
O=C1O[C@H](c2ccccc2)[C@H](c2ccccc2)N2[C@H]1[C@@H](C(=O)O)[C@]1(C(=O)Nc3ccc(C#CC4(O)CCCCCC4)cc31)[C@H]2c1ccc(OCCO)cc1 -0.184
CCCC[C@@H]1C[C@H]1[C@@H](NC(=O)c1ccc(-c2ccccc2)cc1)c1ccc(-c2ccccc2)cc1 -0.836
Cc1ccccc1C(O)C1C=CC2C(=O)N(C)C(=O)C2N1N1CCCCC1 (stereo not given) -0.751
Cc1cc(C)c(C(O)C2C=CC3C(=O)N(C)C(=O)C3N2Nc2ccccc2)c(C)c1 (stereo not given) -0.709
COc1ccc(C#Cc2ccc3c(c2)[C@]2(C(=O)N3)[C@H](C(=O)NC[C@H](O)c3ccccc3)[C@H]3C(=O)O[C@H](c4ccccc4)[C@H](c4ccccc4)N3[C@@H]2c2ccc(OCCO)cc2)cc1 -0.34
C=C(C(=O)CC[C@H](OC(C)=O)c1ccc(OCCO)cc1)C(C)C -0.135
CN(C)C(=O)[C@@]1(CCC(=O)OC(C)(C)C)N=C(c2ccc(OCCCO)cc2)O[C@H]1c1ccccc1 0.541
[N-]=[N+]=NCc1ccccc1C[C@]1(C(=O)O)N=C(c2ccc(OCCCO)cc2)O[C@H]1c1ccccc1CN=[N+]=[N-] 0.279
COc1cc(CO)ccc1OC(C)=O 0.35
CC(C)=CCCC(C)=CC(O)C1C=CC2C(=O)N(c3ccccc3)C(=O)C2N1Nc1ccccc1 (stereo not given) -0.994
CC(C)c1ccc(NN2C(C(O)c3ccc(N(C)C)cc3)C=CC3C(=O)N(c4ccccc4)C(=O)C32)cc1 (stereo not given) -0.172
COCCOC(=O)N1C(=O)[C@@]2(c3cc(C#CCC(C(=O)OC)C(=O)OC)ccc31)[C@H](C(=O)N1CCCCCCC1)[C@H]1C(=O)O[C@H](c3ccccc3)[C@H](c3ccccc3)N1[C@@H]2c1ccc(OCCO)cc1 0.027
O=C1OCCC=C[C@H]2OC34C=CCN(Cc5ccccc5)C(=O)[C@H]3N(CCCCCCO)C(=O)[C@@H]4C12 (stereo not given in full) 0.759
Cc1ccc(S[C@]2(C(=O)NCCN3CCOCC3)CC(=O)N(Cc3cc(C(F)(F)F)cc(C(F)(F)F)c3)[C@@H]2c2ccc(CO)cc2I)cc1 0.106
CCCCCN1CC=CC23O[C@@H]4/C=C\CCC(C)OC(=O)C4[C@H]2C(=O)N(CCCCCO)[C@@H]3C1=O (stereo not given in full) 0.683
O=C1C2C=CC(C(O)c3cccs3)N(Nc3ccccc3F)C2C(=O)N1c1ccccc1 (stereo not given) -0.0052
NCCCCCCNC(=O)[C@H]1C[C@H]2C(=O)NCC(=O)N2[C@H]1c1cccc(OCCO)c1 1.42
COC(=O)C(CC#Cc1ccc2c(c1)[C@]1(C(=O)N2)[C@H](c2ccc(OCCO)cc2)N2[C@H](c3ccccc3)[C@H](c3ccccc3)OC(=O)[C@H]2[C@@H]1C(=O)NC[C@H](O)c1ccccc1)C(=O)OC 0.602
CCCN1C(=O)[C@@]2(CCC(=O)OC(C)(C)C)N=C(c3ccc(OCCCO)cc3)O[C@H]2c2ccccc21 0.923

Reference: PubChem BioAssay
